According to PubChem BioAssay AID1159580 (chemical genetic matrix, 2015):
The campaign covered roughly 5,500 compounds. About 2,000 (36%) were called active. Roughly 18% stayed inconclusive and do not appear here. No stated cut-off is given here; in the data, active means normalized growth mostly below about 0.91 (no sharp cut-off); inconclusive means no clear call, values can overlap the other calls; inactive means mostly above about 0.92. The list shows a part of the results.

Experiment: chemical genetic growth profiling, strain panel (AID 1159580);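 further: tested at 20 µM; growth read once vehicle control cultures reached saturation at 30 °C; 1 = growth at the plate median or of vehicle wells; lower values mean less growth of the strain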
Details: growth OD
[1] = S. cerevisiae deletion strains, locus YAL013W, strain DEP1, hits give low values
[2] = S. cerevisiae deletion strains, locus YDR150W, strain NUM1, hits give low values
[3] = S. cerevisiae deletion strains, locus YGR078C, strain PAC10, hits give low values
[4] = S. cerevisiae deletion strains, locus YJR075W, strain HOC1, hits give low values
[5] = S. cerevisiae deletion strains, locus YMR307W, strain GAS1, hits give low values
[6] = S. cerevisiae deletion strains, locus YNL128W, strain TEP1, hits give low values
[7] = S. cerevisiae deletion strains, locus YNL153C, strain GIM3, hits give low values
[8] = S. cerevisiae deletion strains, locus YNL322C, strain KRE1, hits give low values
[9] = S. cerevisiae deletion strains, locus YPL055C, strain LGE1, hits give low values
[10] = S. cerevisiae deletion strains, locus YPL241C, strain CIN2, hits give low values

Measured: normalized growth

NC(=S)NCCCC(N)C(=O)O (centres undefined)
inactive: [1] 1.01 | S. cerevisiae deletion strains, locus YAL040C, strain CLN3, hits give low values 1 | S. cerevisiae deletion strains, locus YCL061C, strain MRC1 (second series), hits give low values 1.01 | [2] 1.01 | S. cerevisiae deletion strains, locus YDR363W, strain ESC2, hits give low values 1.02 | S. cerevisiae deletion strains, locus YER002W, strain NOP16, hits give low values 1.02 | [3] 1.01 | [4] 1.02 | [5] 1.01 | [6] 1.03 | [7] 1.01 | S. cerevisiae deletion strains, locus YNL175C, strain NOP13, hits give low values 1.03 | S. cerevisiae deletion strains, locus YNL197C, strain WHI3, hits give low values 1.01 | S. cerevisiae deletion strains, locus YNL224C, strain SQS1, hits give low values 1.02 | [8] 1.02 | S. cerevisiae deletion strains, locus YOR083W, strain WHI5 (second series), hits give low values 0.994 | [9] 1.03 | [10] 1.01

CCc1cccc(CC)c1N(COC)C(=O)CCl
inactive: [1] 1 | S. cerevisiae deletion strains, locus YBR021W, strain FUR4, hits give low values 1.01 | S. cerevisiae deletion strains, locus YBR229C, strain ROT2, hits give low values 1.01 | S. cerevisiae deletion strains, locus YCL029C, strain bik1, hits give low values 1.02 | S. cerevisiae deletion strains, locus YDL035C, strain GPR1, hits give low values 1.02 | S. cerevisiae deletion strains, locus YDL074C, strain BRE1, hits give low values 1.03 | S. cerevisiae deletion strains, locus YDL101C, strain DUN1, hits give low values 1.01 | S. cerevisiae deletion strains, locus YDL134C, strain PPH21, hits give low values 1.01 | S. cerevisiae deletion strains, locus YDL185W, strain tfp1, hits give low values 1.02 | S. cerevisiae deletion strains, locus YDL192W, strain arf1, hits give low values 1.03 | S. cerevisiae deletion strains, locus YDR101C, strain arx1, hits give low values 1.02 | [2] 0.995 | S. cerevisiae deletion strains, locus YDR162C, strain NBP2, hits give low values 0.999 | S. cerevisiae deletion strains, locus YDR318W, strain mcm21, hits give low values 1.02 | S. cerevisiae deletion strains, locus YDR388W, hits give low values 1.02 | S. cerevisiae deletion strains, locus YDR502C, strain sam2, hits give low values 1.02 | S. cerevisiae deletion strains, locus YEL061C, strain CIN8, hits give low values 1 | S. cerevisiae deletion strains, locus YER110C, hits give low values 1.01 | S. cerevisiae deletion strains, locus YER155C, strain BEM2, hits give low values 1 | S. cerevisiae deletion strains, locus YER167W, strain BCK2, hits give low values 1 | S. cerevisiae deletion strains, locus YGL078C, strain dbp3, hits give low values 1.02 | S. cerevisiae deletion strains, locus YGL086W, strain mad1, hits give low values 0.999 | S. cerevisiae deletion strains, locus YGL248W, strain PDE1, hits give low values 1.01 | [3] 1.01 | S. cerevisiae deletion strains, locus YGR135W, strain pre9, hits give low values 1.02 | S. cerevisiae deletion strains, locus YGR229C, strain SMI1, hits give low values 1.02 | S. cerevisiae deletion strains, locus YGR252W, strain gcn5, hits give low values 1.05 | S. cerevisiae deletion strains, locus YHR030C, strain SLT2, hits give low values 1 | S. cerevisiae deletion strains, locus YHR079C, strain IRE1 (second series), hits give low values 1.02 | S. cerevisiae deletion strains, locus YHR094C, strain hxt1, hits give low values 1.02 | S. cerevisiae deletion strains, locus YHR129C, strain ARP1, hits give low values 1 | S. cerevisiae deletion strains, locus YHR200W, strain rpn10, hits give low values 1.02 | S. cerevisiae deletion strains, locus YIL066C, strain RNR3, hits give low values 1.01 | S. cerevisiae deletion strains, locus YIL073C, strain SPO22, hits give low values 1.11 | S. cerevisiae deletion strains, locus YIL125W, strain kgd1, hits give low values 1.01 | S. cerevisiae deletion strains, locus YIR030C, strain dcg1, hits give low values 1.03 | S. cerevisiae deletion strains, locus YJL095W, strain BCK1, hits give low values 1.02 | S. cerevisiae deletion strains, locus YJL134W, strain LCB3, hits give low values 1.01 | S. cerevisiae deletion strains, locus YJL168C, strain set2, hits give low values 1.03 | S. cerevisiae deletion strains, locus YJL187C, strain SWE1 (second series), hits give low values 1 | S. cerevisiae deletion strains, locus YJR043C, strain POL32, hits give low values 1.01 | [4] 1.01 | S. cerevisiae deletion strains, locus YKL009W, strain mrt4, hits give low values 1.05 | S. cerevisiae deletion strains, locus YKL068W, hits give low values 0.999 | S. cerevisiae deletion strains, locus YKL085W, strain MDH1 (second series), hits give low values 1.01 | S. cerevisiae deletion strains, locus YKL085W, strain MDH1, hits give low values 1.01 | S. cerevisiae deletion strains, locus YKL190W, strain CNB1, hits give low values 0.992 | S. cerevisiae deletion strains, locus YKR001C, strain vps1, hits give low values 1.04 | S. cerevisiae deletion strains, locus YLR039C, strain RIC1, hits give low values 1 | S. cerevisiae deletion strains, locus YLR058C, strain SHM2, hits give low values 1.01 | S. cerevisiae deletion strains, locus YLR102C, strain apc9, hits give low values 1.03 | S. cerevisiae deletion strains, locus YLR262C, strain YPT6, hits give low values 1.02 | S. cerevisiae deletion strains, locus YLR268W, strain sec22, hits give low values 1.02 | S. cerevisiae deletion strains, locus YLR330W, strain CHS5, hits give low values 1.01 | S. cerevisiae deletion strains, locus YLR342W, strain FKS1 (second series), hits give low values 1 | S. cerevisiae deletion strains, locus YLR371W, strain rom2, hits give low values 1.02 | S. cerevisiae deletion strains, locus YLR418C, strain cdc73, hits give low values 1.05 | S. cerevisiae deletion strains, locus YML016C, strain PPZ1, hits give low values 1 | S. cerevisiae deletion strains, locus YML032C, strain rad52, hits give low values 1.03 | S. cerevisiae deletion strains, locus YML124C, strain tub3, hits give low values 1.01 | S. cerevisiae deletion strains, locus YMR078C, strain ctf18, hits give low values 1.02 | S. cerevisiae deletion strains, locus YMR223W, strain ubp8, hits give low values 1.02 | S. cerevisiae deletion strains, locus YMR263W, strain SAP30, hits give low values 0.997 | [5] 1.01 | S. cerevisiae deletion strains, locus YNL067W, strain RPL9B, hits give low values 1 | [6] 1.01 | [7] 1 | S. cerevisiae deletion strains, locus YNL233W, strain BNI4, hits give low values 1.01 | S. cerevisiae deletion strains, locus YNL250W, strain rad50, hits give low values 1.02 | S. cerevisiae deletion strains, locus YNL271C, strain bni1, hits give low values 1.03 | S. cerevisiae deletion strains, locus YNL298W, strain CLA4, hits give low values 1.03 | S. cerevisiae deletion strains, locus YNL307C, strain MCK1, hits give low values 1.03 | [8] 1 | S. cerevisiae deletion strains, locus YNR052C, strain pop2, hits give low values 1.03 | S. cerevisiae deletion strains, locus YOL006C, strain TOP1, hits give low values 1.05 | S. cerevisiae deletion strains, locus YOL012C, strain htz1 1.33 | S. cerevisiae deletion strains, locus YOL147C, strain pex11, hits give low values 1.02 | S. cerevisiae deletion strains, locus YOR061W, strain CKA2, hits give low values 0.999 | S. cerevisiae deletion strains, locus YOR069W, strain VPS5, hits give low values 0.999 | S. cerevisiae deletion strains, locus YOR136W, strain idh2, hits give low values 1.02 | S. cerevisiae deletion strains, locus YOR144C, strain elg1, hits give low values 1.02 | S. cerevisiae deletion strains, locus YOR184W, strain ser1, hits give low values 1.04 | S. cerevisiae deletion strains, locus YOR316C, strain cot1, hits give low values 1.03 | [9] 1.02 | [10] 1.01 | S. cerevisiae deletion strains, locus YPR119W, strain clb2, hits give low values 1.02 | S. cerevisiae deletion strains, locus YPR141C, strain kar3, hits give low values 1.03 | S. cerevisiae deletion strains, locus YPR163C, strain tif3, hits give low values 1.03 | S. cerevisiae deletion strains, locus YPR167C, strain met16, hits give low values 1.02 | S. cerevisiae deletion strains, strain wtn01, hits give low values 1.01 | S. cerevisiae strains, strain wild type, hits give low values 1
